Measured values published in PubChem BioAssay (Tox21).
A number with no mark means an inactive call. Records with an inconclusive call do not appear. Entries that show only a call come without a potency. Calls of active or inactive are those of the source. Unless noted, calls come from the whole dose curve.

How the values were obtained:
[1] = Nuclear factor erythroid 2-related factor 2/antioxidant responsive element (Nrf2/ARE) small molecule agonists: qHTS cell viability counter screen in human keratinocytes (AID 1919968; active = well fitted curve in the direction sought with a large enough effect in the repeat runs; an effect the other way counts as inactive or inconclusive; note: nearly all actives have a fitted effect of over 55% in size)
In short: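 After a 5 h attachment period, ARE-reporter keratinocytes were dosed with compounds in DMSO and then cultured 23 h at 37 C. Cell viability came from CellTiter-Fluor signal read after a further 1 h.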

[2] = Nuclear factor erythroid 2-related factor 2/antioxidant responsive element (Nrf2/ARE) small molecule agonists: luciferase reporter gene qHTS assay in human keratinocytes (AID 1919969); note: nearly all actives have a fitted effect of over 35% in size; note: potency is the fitted concentration of half-maximal effect
[3] = target: Gonadotropin-releasing hormone receptor (Homo sapiens) (UniProt P30968); experiment: Human gonadotropin-releasing hormone receptor (GnRHR) small molecule agonists, calcium flux assay in GnRHR-HEK293 cells (AID 1920063); note: nearly all actives have a fitted effect of over 35% in size
Gonadotropin-releasing hormone receptor (Homo sapiens), sequence (P30968 whole entry, looked up): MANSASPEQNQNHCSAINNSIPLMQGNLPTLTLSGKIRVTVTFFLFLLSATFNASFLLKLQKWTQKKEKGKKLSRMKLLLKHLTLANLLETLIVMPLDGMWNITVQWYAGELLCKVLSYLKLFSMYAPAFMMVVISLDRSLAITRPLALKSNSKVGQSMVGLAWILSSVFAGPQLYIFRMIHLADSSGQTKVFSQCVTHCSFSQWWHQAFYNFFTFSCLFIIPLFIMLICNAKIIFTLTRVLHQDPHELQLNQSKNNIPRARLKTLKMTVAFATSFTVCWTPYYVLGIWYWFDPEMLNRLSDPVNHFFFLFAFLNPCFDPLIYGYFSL
In short: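 We seeded human GnRHR-expressing HEK293 cells for 18 hours, loaded them with calcium dye for an hour at 37 C, added test compounds, and recorded fluorescence intensity kinetically for three minutes.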

[4] = target: KiSS-1 receptor (Homo sapiens) (UniProt Q969F8); experiment: Human kisspeptin (KISS1R) small molecule agonists, calcium flux assay in KISS1R-HEK293 cells (AID 1920064; active = well fitted curve in the direction sought with a large enough effect in the repeat runs; an effect the other way counts as inactive or inconclusive)
KiSS-1 receptor (Homo sapiens), sequence (Q969F8 whole entry, looked up): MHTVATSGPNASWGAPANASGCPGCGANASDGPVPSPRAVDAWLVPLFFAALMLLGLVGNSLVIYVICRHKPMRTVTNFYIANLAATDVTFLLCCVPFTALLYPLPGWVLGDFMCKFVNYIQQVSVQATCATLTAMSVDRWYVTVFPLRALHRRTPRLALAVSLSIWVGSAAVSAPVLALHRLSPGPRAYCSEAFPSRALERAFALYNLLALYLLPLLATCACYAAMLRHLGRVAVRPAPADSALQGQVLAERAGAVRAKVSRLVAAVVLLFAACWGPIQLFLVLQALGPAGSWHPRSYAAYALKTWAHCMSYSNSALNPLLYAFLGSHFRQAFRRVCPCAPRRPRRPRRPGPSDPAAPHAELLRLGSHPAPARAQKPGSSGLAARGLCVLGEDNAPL
In short: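 Kinetic calcium assay, 1 s sampling over 3 min at Ex/Em 480/540, in HEK293 cells engineered with human KISS1R; compounds delivered in DMSO after 1 h dye loading.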

[5] = G protein-coupled receptor (GPCR) small molecule agonists, calcium flux assay: HEK293 wild type cell line counter screen (AID 1920065)
In short: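 Calcium-sensitive dye, loaded 1 h at 37 C into cells cultured 18 h, reports compound-evoked calcium release as fluorescence (Ex/Em 480/540), measured over 3 min. Agonist mode; 15-point titrations, triplicate.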

[6] = p53 small molecule agonists, cell-based qHTS assay with human liver microsomes (AID 1963577);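 note: p53 response element beta-lactamase reporter cells with liver microsomes plus NADPH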
In short: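 p53RE-bla cells; 5 h settle, 37 C/5% CO2; cpd + HLM 0.5 mg/mL + NADPH 0.5 mg/mL (final); 16 h 37 C; LiveBLAzer 2 h RT dark; fluorescence readout.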

[7] = p53 small molecule agonists, cell-based qHTS assay with rat liver microsomes (AID 1963578)
In short: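 Rat liver microsome activation: microsomes 0.5 mg/mL, NADPH 0.5 mg/mL final; p53RE-bla cells, 16 h 37 C; LiveBLAzer readout, 2 h RT dark.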

[8] = p53 small molecule agonists, cell-based qHTS assay with human liver microsomes: qHTS cell viability counter screen (AID 1963579); note: nearly all actives have a fitted effect of over 45% in size
In short: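 Luminescent CellTiter-Glo read-out, 30 min at room temperature, gauged cytotoxicity in p53RE-bla cells exposed 16 h at 37 C to DMSO-dissolved compounds with metabolic activation by human liver microsomes and NADPH, each 0.5 mg/mL final.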

[9] = p53 small molecule agonists, cell-based qHTS assay with rat liver microsomes: qHTS cell viability counter screen (AID 1963580); note: nearly all actives have a fitted effect of over 45% in size
In short: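 p53RE-bla HCT-116 cells were exposed 16 h at 37 C to compounds with rat liver microsomes (0.5 mg/mL) and NADPH (0.5 mg/mL). Viability was measured in the same wells as ATP content by CellTiter-Glo luminescence.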

[10] = p53 small molecule agonists, cell-based qHTS assay: qHTS cell viability counter screen (AID 1963581); note: nearly all actives have a fitted effect of over 45% in size
In short: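 Following 5 h attachment, HCT-116 p53RE-bla cells took up compound for 16 h at 37 C; the reporter was read with B/G FRET substrate (2 h RT), and viability then via CellTiter-Glo ATP luminescence.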

[11] = p53 small molecule agonists, cell-based qHTS assay (AID 1963582; active = well fitted activation curve with a large enough effect in the signal ratio in the repeat runs, not every such curve was filed as active; the % refers to the signal ratio; note: potency is the fitted concentration of half-maximal effect)
In short: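 In this cell-based concentration-response screen, a p53 response element drives beta-lactamase; cells received DMSO-borne compounds after 5 h culture and were incubated a further 16 h before FRET substrate development.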

[12] = target: 5-hydroxytryptamine receptor 2A (Homo sapiens) (UniProt P28223); experiment: 5-hydroxytryptamine receptor 2A (HTR2A) small molecule antagonists, cell-based qHTS assay (AID 1963586); note: nearly all actives have a fitted effect of over 45% in size
5-hydroxytryptamine receptor 2A (Homo sapiens), sequence (P28223 whole entry, looked up): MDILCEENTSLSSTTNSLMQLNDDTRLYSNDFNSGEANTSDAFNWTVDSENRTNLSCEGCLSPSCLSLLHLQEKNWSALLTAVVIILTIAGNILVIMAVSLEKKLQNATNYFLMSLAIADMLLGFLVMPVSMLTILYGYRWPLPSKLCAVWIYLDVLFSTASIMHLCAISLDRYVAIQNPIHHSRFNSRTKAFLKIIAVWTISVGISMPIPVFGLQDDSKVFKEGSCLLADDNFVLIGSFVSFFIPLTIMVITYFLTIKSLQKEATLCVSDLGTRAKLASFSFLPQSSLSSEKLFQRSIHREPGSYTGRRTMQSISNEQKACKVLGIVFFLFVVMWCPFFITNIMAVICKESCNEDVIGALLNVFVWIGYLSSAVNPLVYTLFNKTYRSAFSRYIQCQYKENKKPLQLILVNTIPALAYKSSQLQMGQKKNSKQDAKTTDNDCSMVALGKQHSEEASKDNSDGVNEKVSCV
In short: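 Antagonist-mode intracellular calcium assay: DOI (4 nM) added after 5 min compound pre-incubation at room temperature to dye-loaded HTR2A-CHO cells. Fluorescence followed for 3 min, sampled every second.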

[13] = target: 5-hydroxytryptamine receptor 2A (Homo sapiens) (UniProt P28223); experiment: 5-hydroxytryptamine receptor 2A (HTR2A) small molecule agonists, cell-based qHTS assay (AID 1963587); note: nearly all actives have a fitted effect of over 30% in size
In short: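 CHO cells stably expressing human HTR2A, plated 18 h, loaded with calcium dye 1 h at 37 C. Agonist mode: compounds added and intracellular calcium fluorescence recorded kinetically for 2 min at 1 sec intervals.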

[14] = target: Muscarinic acetylcholine receptor M1 (Homo sapiens) (UniProt P11229); experiment: Cholinergic receptor muscarinic 1 (CHRM1) small molecule antagonists, cell-based qHTS assay (AID 1963588); note: nearly all actives have a fitted effect of over 40% in size
Muscarinic acetylcholine receptor M1 (Homo sapiens), sequence (P11229 whole entry, looked up): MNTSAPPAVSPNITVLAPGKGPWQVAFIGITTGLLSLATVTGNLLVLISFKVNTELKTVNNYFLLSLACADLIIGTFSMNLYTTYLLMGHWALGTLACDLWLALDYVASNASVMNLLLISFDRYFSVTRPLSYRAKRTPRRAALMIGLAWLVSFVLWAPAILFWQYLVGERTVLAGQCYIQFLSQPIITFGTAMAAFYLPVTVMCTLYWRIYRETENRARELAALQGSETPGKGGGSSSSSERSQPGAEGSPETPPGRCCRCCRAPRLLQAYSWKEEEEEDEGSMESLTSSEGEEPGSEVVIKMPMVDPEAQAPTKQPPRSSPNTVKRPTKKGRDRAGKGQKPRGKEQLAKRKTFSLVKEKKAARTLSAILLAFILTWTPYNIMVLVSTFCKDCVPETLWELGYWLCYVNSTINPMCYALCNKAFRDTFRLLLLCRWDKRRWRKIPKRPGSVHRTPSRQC
In short: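 CHRM1-CHO calcium-flux assay, antagonist mode. Cells were seeded 18 h, dye-loaded 1 h at 37 C and given compound for 5 min at RT, then acetylcholine was added at 50nM. FDSS fluorescence was read 3 min; 15 concentrations, three runs.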

[15] = target: Muscarinic acetylcholine receptor M1 (Homo sapiens) (UniProt P11229); experiment: Cholinergic receptor muscarinic 1 (CHRM1) small molecule agonists, cell-based qHTS assay (AID 1963589); note: nearly all actives have a fitted effect of over 35% in size
In short: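 Measures agonist-induced intracellular calcium rise. Stable human CHRM1 CHO line, 1 h dye load at 37 C, compounds from DMSO, kinetic fluorescence read.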

[16] = cAMP Responsive Elements (CRE) small molecule agonists, cell-based qHTS assay (AID 1963590)
In short: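 A CRE-responsive beta-lactamase reporter in HEK 293T cells was used. Treatment ran 3 h at 37 C; detection used LiveBLAzer B/G FRET substrate for 2 h at room temperature.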

[17] = cAMP Responsive Elements (CRE) small molecule antagonists, cell-based qHTS assay (AID 1963591; active = well fitted inhibition curve with a large enough effect in the signal ratio in the repeat runs, not every such curve was filed as active; the % refers to the signal ratio)
In short: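 HEK293T cells carrying a CRE-driven beta-lactamase reporter receive compound and NKH477 (0.25 uM final) for 3 h. Fluorescence from LiveBLAzer B/G FRET substrate is read after 2 h at room temperature.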

[18] = target: Beta-2 adrenergic receptor (Homo sapiens) (UniProt P07550); experiment: Adrenergic beta2 receptor (ADRB2) small molecule antagonists, cell-based qHTS assay (AID 1963592); note: series mostly up to about 92 µM; nearly all actives have a fitted effect of over 50% in size
Beta-2 adrenergic receptor (Homo sapiens), sequence (P07550 whole entry, looked up): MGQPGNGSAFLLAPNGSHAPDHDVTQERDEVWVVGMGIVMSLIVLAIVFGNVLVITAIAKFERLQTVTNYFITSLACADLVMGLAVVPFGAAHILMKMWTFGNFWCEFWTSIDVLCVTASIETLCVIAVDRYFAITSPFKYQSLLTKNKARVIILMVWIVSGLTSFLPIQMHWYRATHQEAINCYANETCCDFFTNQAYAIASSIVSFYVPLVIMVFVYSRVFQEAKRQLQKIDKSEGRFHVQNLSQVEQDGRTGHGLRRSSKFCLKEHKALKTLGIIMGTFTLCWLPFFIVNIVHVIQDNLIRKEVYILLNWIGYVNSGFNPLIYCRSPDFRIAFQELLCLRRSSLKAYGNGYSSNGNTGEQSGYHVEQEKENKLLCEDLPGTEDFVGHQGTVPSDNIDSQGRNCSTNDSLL
In short: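 Cells (CHO, stable ADRB2 overexpression) incubated 18-20hr at 37C; compounds added from DMSO; agonist mix (1nM isoproterenol, 100uM IBMX, 25uM Ro-20-1724) added; 0.5hr RT; d2-cAMP and anti-cAMP-cryptate added; 1hr RT; 665/615 nm read.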

[19] = target: D(2) dopamine receptor (Homo sapiens) (UniProt P14416); experiment: Dopamine D2 receptor (DRD2) small molecule antagonists, cell-based qHTS assay (AID 1963595; active = well fitted inhibition curve with a large enough effect in the signal ratio in the repeat runs, with a control signal flat; the % refers to the signal ratio)
D(2) dopamine receptor (Homo sapiens), sequence (P14416 whole entry, looked up): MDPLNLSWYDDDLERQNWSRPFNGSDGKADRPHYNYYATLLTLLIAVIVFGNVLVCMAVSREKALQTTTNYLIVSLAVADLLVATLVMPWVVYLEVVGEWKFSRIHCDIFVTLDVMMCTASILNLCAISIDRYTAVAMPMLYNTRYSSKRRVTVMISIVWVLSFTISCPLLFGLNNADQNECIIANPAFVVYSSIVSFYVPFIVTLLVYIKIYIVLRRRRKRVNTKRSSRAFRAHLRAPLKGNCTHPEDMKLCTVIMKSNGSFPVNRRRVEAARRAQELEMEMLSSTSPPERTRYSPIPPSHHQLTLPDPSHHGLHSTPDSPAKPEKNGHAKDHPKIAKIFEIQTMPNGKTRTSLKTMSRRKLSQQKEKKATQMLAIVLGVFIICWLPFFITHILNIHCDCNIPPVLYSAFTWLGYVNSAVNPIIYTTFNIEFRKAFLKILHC
In short: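 Human DRD2 antagonist qHTS measuring cAMP by HTRF. The cells are exposed to compound for 10 min, then to NKH477 (200 nM) and quinpirole (12 nM) for 30 min at RT, with Ro20-1724 (0.1 mM) present throughout.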

[20] = target: D(2) dopamine receptor (Homo sapiens) (UniProt P14416); experiment: Dopamine D2 receptor (DRD2) small molecule agonists, cell-based qHTS assay (AID 1963594); note: nearly all actives have a fitted effect of over 35% in size
In short: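 HEK293 cells stably expressing human DRD2, pre-treated with PDE inhibitor Ro20-1724 (0.1 mM final) and compound 10 min at room temperature, then stimulated with NKH477 (200nM […]) for 30 min. cAMP read by HTRF (665/620 nm).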

Row | Structure (SMILES) | Potency [1] | Potency [2] | Potency [3] | outcome [4] | outcome [5] | Potency [6] | Potency [7] | Potency [8] | Potency [9] | Potency [10] | Potency [11] | Potency [12] | Potency [13] | Potency [14] | Potency [15] | Potency [16] | Potency [17] | Potency [18] | Potency [19] | Potency [20]
1 | CC1=CCC(=C(C)C)CC1 | inactive | inactive | inactive | inactive | inactive | inactive | inactive | inactive | inactive | inactive | inactive | inactive | inactive | inactive | inactive | inactive | inactive | inactive | inactive | –
2 | O=C(O)c1c(O)c(-c2ccccc2)nc2ccccc12 | inactive | inactive | inactive | inactive | inactive | inactive | inactive | inactive | inactive | inactive | 19.9 µM (active) | inactive | inactive | inactive | inactive | inactive | inactive | inactive | inactive | inactive
3 | CC/C=C\CC/C=C/C(OCC)OCC | inactive | 61.1 µM (active) | inactive | inactive | inactive | inactive | inactive | inactive | inactive | inactive | inactive | inactive | inactive | inactive | inactive | inactive | – | inactive | inactive | inactive
4 | CCC1(C)C(=O)N(Cl)C(=O)N1Cl (configuration not stated) | inactive | inactive | inactive | inactive | inactive | inactive | inactive | inactive | inactive | inactive | inactive | inactive | inactive | inactive | inactive | inactive | inactive | – | – | inactive
5 | O=[N+]([O-])c1ccc(CO)cc1 | inactive | inactive | inactive | inactive | inactive | inactive | inactive | inactive | inactive | inactive | inactive | inactive | inactive | inactive | inactive | inactive | inactive | – | inactive | inactive
6 | O=C(CCN1CCC(c2ccccc2)C1)c1ccc2c(c1)OCCO2 (configuration not stated) | inactive | inactive | inactive | inactive | inactive | inactive | inactive | inactive | inactive | inactive | inactive | inactive | inactive | inactive | inactive | inactive | – | inactive | – | inactive
7 | O=C(O)CNC(=O)c1ccc([N+](=O)[O-])cc1 | inactive | inactive | inactive | inactive | inactive | inactive | inactive | inactive | inactive | inactive | inactive | inactive | inactive | inactive | inactive | inactive | inactive | inactive | inactive | –
8 | C=C(C)CCO | inactive | inactive | inactive | inactive | inactive | inactive | inactive | inactive | inactive | inactive | inactive | inactive | inactive | inactive | inactive | inactive | inactive | inactive | inactive | –
9 | CN1C(C)(C)CCCC1(C)C | inactive | inactive | inactive | inactive | inactive | inactive | inactive | inactive | inactive | inactive | inactive | inactive | inactive | inactive | inactive | inactive | inactive | inactive | inactive | –
10 | Cc1c(C)c2c(c(C)c1OC(=O)CCC(=O)O)CC[C@@](C)(CCC[C@H](C)CCC[C@H](C)CCCC(C)C)O2 | inactive | inactive | inactive | inactive | inactive | inactive | inactive | inactive | inactive | inactive | inactive | inactive | inactive | inactive | inactive | inactive | – | inactive | inactive | inactive
11 | C/C=C(\C)C(=O)OCCc1ccccc1 | inactive | inactive | inactive | inactive | inactive | inactive | inactive | inactive | inactive | inactive | inactive | inactive | inactive | inactive | inactive | inactive | inactive | inactive | inactive | –
12 | CCC(C)c1nccnc1OC (configuration not stated) | inactive | inactive | inactive | inactive | inactive | inactive | inactive | inactive | inactive | inactive | inactive | inactive | inactive | inactive | inactive | inactive | inactive | – | inactive | inactive
